Among the data in PubChem BioAssay (NCI) are growth values, retold here.

The structures appear in SMILES notation. Compounds without any hit were thinned out: in the full panel of roughly 83,000, 20% have a hit.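 Cells were grown in 96-well plates and exposed to the test compound at a single concentration for 48 hours; results are reported as percent growth, with values below 10 considered active.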 A number with no mark means an inactive call. Activity calls are given as the source filed them.

The experiment has as its system ACHN renal. Nature of the experiment: NCI-60 one-dose screen, 48 h (100 = growth as untreated, 0 = no growth, -100 = all killed). To be noted: 10 µM unless noted.
As for `Cc1ccc(NC(=O)N[C@@H](Cc2cc(F)cc(F)c2)C(=O)NC2C(=O)N3CCC[C@H]3C(=O)N3CCCC[C@H]3C(=O)N[C@@H](C)C(=O)N3C[C@H](C)C[C@H]3C(=O)O[C@H]2C)c(F)c1` (some centres undefined), the growth is 32.1%. On to `COc1ccc(/C=C/C(=O)c2nnn(-c3ccc(C(=O)O)cc3)c2C)cc1OC`, for which the growth was 91.4%.

For the molecule `O=C(Nc1cc(F)cc2cccnc12)c1cnc(N2CCOCC2)cn1`, the growth is 34.8%. On to `Oc1ccccc1-c1nnc(SCc2ccc(O)c3ncccc23)o1`, for which the growth is 25.4%. In the case of `COc1cc(/C=C2\SC(=O)NC2=O)ccc1OCC(=O)Nc1ccc(C(=O)/C=C/c2cc3ccccc3nc2Cl)cc1`, the growth is 93.8%. Next, `Nc1nc(-c2cccc([N+](=O)[O-])c2)c(N=Nc2ccccc2Cl)s1`: 63.2%; `Oc1ccc(-c2nnc(SCc3ccc(O)c4ncccc34)o2)cc1`: 3.36% (active); `C[C@H]1[C@H](C)CC[C@]2(COC(=O)c3cccnc3)CC[C@]3(C)C(=CC[C@@H]4[C@@]5(C)CCCNC(C)(C)[C@@H]5CC[C@]43C)[C@H]12`: 75.7%. As for `O=c1[nH]c2cc(Cl)ccc2n1C1CCN(c2ccc3nnc(Cl)n3n2)CC1`, the figure is 88.2%; as for `COc1ccc(N2CCN(C(=O)CSc3ccc(-c4nc5cc(C)c(C)cc5[nH]4)cn3)CC2)cc1`, 77.5%. Turning to `Cc1cc(F)cc(NS(=O)(=O)c2ccc(-c3cnc(C4CC4)o3)cc2)c1`, the growth was 44.4%.

`Oc1ccc(CSc2nnc(-c3ccncc3)o2)c2cccnc12`: the growth is 40.5%. As for `O=C(COc1ccc(/C=C2\SC(=O)NC2=O)cc1)Nc1ccc(C(=O)/C=C/c2cc3ccccc3nc2Cl)cc1`, the growth was 85.1%. Turning to `O=C(Nc1cccc(Cl)c1)Nc1nc2ccc([N+](=O)[O-])cc2s1`, the growth was 5.59% (active). Next, `Cn1cc(-c2nn3cc(-c4cccnc4)nc3s2)c2cc(F)ccc21`: 83.8%; `COc1ccc(CCN2C(=O)/C(=C/c3nc(CO)cs3)SC2=S)cc1`: 72.7%.

Regarding `C/C(=N\NC(=S)Nc1ccc(Br)cc1)c1cc2ccccc2oc1=O`, the growth was 14.9%. On to `O=C1[C@H]2Cc3c([nH]c4ccccc34)[C@@H](c3ccc(Cl)cc3)N2C(=O)CN1C1CCN(Cc2c(Cl)cccc2Cl)CC1`, for which the growth is -33.8% (active). As for `O=C1[C@H]2Cc3c([nH]c4ccccc34)[C@@H](c3c(Cl)cccc3Cl)N2C(=O)CN1C1CCN(Cc2ccccc2)CC1`, the figure is 93%. As for `Oc1ccccc1-c1nnc(SCc2ccc(O)c3ncccc23)n1-c1ccccc1`, the figure is 8.88% (active); as for `CC1=C2C(=C[C@@](C)(COS(N)(=O)=O)[C@@H]2O)C(=O)[C@](C)(O)C12CC2`, 47.4%; as for `CC1(COc2ccc3ncc(C#Cc4cncc(C(=O)Nc5cc(C(C)(C)C)on5)c4)n3n2)COC1`, 30.6%. Regarding `NC(=S)N/N=C(/C=C/c1cn(-c2ccccc2)nc1-c1ccc(Cl)cc1)c1cc2ccccc2oc1=O`, the growth was 43.7%.

Turning to `O=C(/C=C1\C=CN(CCCCO)c2ccccc21)n1ccc2ccccc21`, the growth was 93.7%. Next, `Cc1cc(NS(=O)(=O)c2ccc(-c3cnc(C4CC4)o3)cc2)ccc1I`: 45.1%. Turning to `Oc1ccc(CSc2nnc(-c3ccccc3)o2)c2cccnc12`, the growth is 10.4%. Next, `CS(=O)(=O)c1ccc2c(c1)c1c(n2S(=O)(=O)c2ccc(Cl)cc2)CCCC1`: 46.9%; `CN(C)C(=O)c1ccccc1-n1cnc2ccccc2c1=O`: 96.3%; `C=C(C)C(=O)O[C@H]1C[C@@]2(C)OC(=CC2=O)[C@H](C)[C@H](O)[C@H]2OC(=O)C(=C)[C@@H]21`: 31.9%.

Take `O=C(Nc1cc(Cl)cc(Cl)c1)Nc1nc2ccc([N+](=O)[O-])cc2s1`: the growth is 3.76% (active). With `C#C[C@]1(O)CC[C@H]2[C@@H]3CC=C4c5sc(Nc6ccc(OC)nc6)nc5CC[C@]4(C)[C@H]3CC[C@@]21C`, the growth is 33.4%. As for `CCOc1ccc2nc(NC(=O)Nc3ccccc3C)sc2c1`, the figure is 67%; as for `CN(c1ccc(Br)cc1)S(=O)(=O)c1ccc(-c2cnc(C3CC3)o2)cc1`, 38.9%. As for `CCNC(=NCCCN(C)C)N/C(N)=N/c1nc2ccccc2s1`, the growth is 95.3%. As for `Cc1cc(Cl)cc(NS(=O)(=O)c2ccc(-c3cnc(C4CC4)o3)cc2)c1`, the figure is 46.1%; as for `N/C(=N\c1nc2ccc([N+](=O)[O-])cc2s1)C(Cl)(Cl)Cl`, 9.8% (active). Regarding `CS(=O)c1nccc(-c2c(-c3ccc(F)c(OCCc4ccc(F)cc4)c3)nc3sccn23)n1` (centres undefined), the growth is 37.7%.

As for `CN(c1ccc(F)cc1)S(=O)(=O)c1ccc(-c2cnc(C3CC3)o2)cc1`, the growth was 43%.

Turning to `Cc1cn(-c2cc(NC(=O)c3cncc(C#Cc4cnc5ccc(OCCCS(C)(=O)=O)nn45)c3)cc(C(F)(F)F)c2)cn1`, the growth is 56.2%.
